# Measurements as given in PubChem BioAssay (NCI).
# Compounds without any hit were thinned out: in the full panel of roughly 79,000, 15% have a hit. Unmarked numbers belong to inactive results. The source made the active and inactive calls. Rule as the data show it: active = growth inhibition above about 70%; inactive = the rest.
# Legend:
# [1] = NCI Yeast Anticancer Drug Screen. Data for the rad50 strain (AID 155);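 also: 0% = growth of vehicle-only cultures of the same strain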; conditions: S. cerevisiae rad50 strain growth inhibition; at 50.0 µM; stronger effect = higher value
# In short: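 Relative growth inhibition (compound vs vehicle) was measured in yeast with a defined repair-gene alteration.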
# [2] = NCI Yeast Anticancer Drug Screen. Data for the mec2-1 strain (AID 157); conditions: S. cerevisiae mec2-1 strain, at 50.0 µM, stronger effect = higher value
# In short: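 Growth inhibition is read against vehicle-treated controls after compound exposure of the mec2-1 yeast strain, which is defective in DNA damage repair or cell cycle control.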
# [3] = NCI Yeast Anticancer Drug Screen. Data for the sgs1 mgt1 strain (AID 161);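 also: 0% = growth of cultures given vehicle only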; conditions: S. cerevisiae sgs1 mgt1 strain, at 50.0 µM, stronger effect = higher value
# In short: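 Percent growth inhibition was derived by comparing compound-exposed mutant yeast with vehicle-exposed cultures. The strain carries alterations in DNA damage repair.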
# [4] = NCI Yeast Anticancer Drug Screen. Data for the cln2 rad14 strain (AID 165);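 also: 0% = growth equal to vehicle treated cultures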; conditions: S. cerevisiae cln2 rad14 strain, at 50.0 µM, stronger effect = higher value
# In short: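 Growth inhibition, relative to vehicle-treated controls, is the read-out. The test organism is a yeast strain with defined genetic alterations, cln2 rad14.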
# [5] = NCI Yeast Anticancer Drug Screen. Data for the bub3 strain (AID 167); conditions: S. cerevisiae bub3 mutant strain, at 50.0 µM, stronger effect = higher value
# In short: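 Screening used yeast with an engineered genetic alteration affecting cell cycle control. Compound-exposed cultures were compared with vehicle cultures, and reduced growth was taken as inhibition.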
# [6] = NCI Yeast Anticancer Drug Screen. Data for the mlh1 rad18 strain (AID 175); conditions: S. cerevisiae mlh1 rad18 strain growth inhibition; at 50.0 µM; stronger effect = higher value
# In short: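 Cells of a genetically altered yeast strain, deficient in DNA damage repair, were treated with compound. Their growth was then compared with that of vehicle-treated cultures to give inhibition.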
SMILES,growth inhibition [1],growth inhibition [2] [%],growth inhibition [3] [%],growth inhibition [4] [%],growth inhibition [5] [%],growth inhibition [6] [%]
COC1OC(COS(C)(=O)=O)C2OC(C)(C)OC12 (stereo unspecified),11.6%,1.85,3.55,11.6,-9.3,21.9
O=c1[nH]c2cc(Cl)ccc2nc1/C=C(\O)c1ccc([N+](=O)[O-])cc1,25.6%,21.8,37.4,7.85,6.55,54
COC(=O)c1ccc(CSc2ccc(N)cc2)cc1,53.1%,36.2,60.6,40.1,46.1,68.5
CCCC(=O)N[C@H]1C2C3CC4C5CC(C42)C1(C)C53 (stereo partly specified),-5.3%,-17.4,3.8,10.3,7.25,-17.2
O=C(/C=C(\Cl)c1ccc2c(c1)OCO2)OC/C=C\c1ccc2c(c1)OCO2,30.9%,9.55,25.1,20.3,-7.4,19.2
Cc1nc(/N=C(\N)Nc2ccc(Cl)c(Cl)c2)[nH]c(=O)c1Cc1ccccc1,2.3%,1.65,-10.1,-6.75,-5.05,3.65
CCCCCOc1ccc(C2=C(c3ccccc3)C(=O)C(c3ccccc3)=C2c2ccccc2)cc1,40.4%,12.3,33.5,26.9,-3.15,23.4
Cc1cccc(C(=O)NCCN(C)C)c1[N+](=O)[O-],5.55%,-20.9,1.2,14.9,-16.4,3.35
O=[N+]([O-])C(/C=C(\Cl)[N+](=O)[O-])=C1Nc2ccccc2N1,29.9%,45.1,57.2,19.4,21.1,50.5
C=CC(C)(C)[C@@]12CC3C(=O)N[C@@H](Cc4ccccc4)C(=O)N3[C@@H]1N(C(C)=O)c1ccccc12 (stereo partly specified),73.2% (active),12.2,16.7,50.5,45.6,53.1
O=C(N/C(=C/c1ccc(Cl)cc1)c1nc2ccccc2c(=O)n1Nc1ccc([N+](=O)[O-])cc1[N+](=O)[O-])c1ccccc1,-19%,-5,-19.7,0.3,-21.6,-17.5
CCOC(=O)c1c(C)c2c(n1C)CCC(CCC(C)=O)C2=O (stereo unspecified),5.6%,5.5,-0.4,14.3,6.7,3.15
N#CCC1C2CC3C(C2=O)C13 (stereo unspecified),-0.6%,5.85,-2.2,22.4,4.65,-39.8
CC(C)n1c(=S)[nH]c2c(=O)[nH]c(=O)[nH]c21,-30.9%,-22.4,0.05,-53.2,10.8,-17.4
Cc1cn(CCCn2cnc3c(N)ncnc32)c(=O)[nH]c1=O,-12.7%,-31.6,-9.55,-6.6,-31.4,-2.9
Oc1ccc2ccccc2c1C=NCc1c(O)ccc2ccccc12,3.5%,-1.7,-11.2,-39.2,-43.6,8.75
Cc1cc(O)c(C(c2c(O)cc(C)c(Cl)c2C)C(Cl)(Cl)Cl)c(C)c1Cl,26.1%,21.9,30.9,39.6,20.6,18.2
C=CCN1C(=O)C/C(=C2/CCC(=O)N2CC=C)C1=O,-11.1%,-27.4,-16,3.6,1.8,-9.8
CC1(C)CC(O)CC(O)C1 (stereo unspecified),-4.3%,-0.55,-0.2,14.1,-0.15,-6.9
Cc1ccc(NC(=O)C(=O)CC(=O)c2c(C)n([O-])c3ccccc3[n+]2=O)cc1C,-6.2%,-1.55,1.25,9.35,0.2,11.9
CCOC(=O)NNC(N)=O,-2.8%,-19.2,-18,-22.1,1.8,-10.5

SMILES,growth inhibition [1],growth inhibition [2] [%],growth inhibition [3] [%],growth inhibition [4] [%],growth inhibition [5] [%],growth inhibition [6] [%]
N#C/C(=C\c1ccco1)c1ccc([N+](=O)[O-])cc1,16.2%,15.1,25.6,-0.25,42.3,14.3
CC(Oc1ccccc1-c1ccccc1)C(=O)N(C)C (stereo unspecified),-15.2%,-0.2,1.45,0.75,-20.6,-45.6
CC(=O)CCC(CC(=O)O)C(C)C (stereo unspecified),12%,0.05,14.9,-9,4.8,24.1
O=[N+]([O-])c1ccc(Cl)c(F)c1Cl,-13%,-17.1,-0.2,5.15,-3.9,-12.2
Clc1ccccc1CSc1cnnc(SCc2ccccc2Cl)c1SCc1ccccc1Cl,-0.1%,13.3,6.4,22.9,10.7,27.6
COc1ccc(C2CCCCCC2OC(=O)c2ccc([N+](=O)[O-])cc2)c(OC)c1OC (stereo unspecified),16%,11.5,-2.45,42.9,2.6,1.7
CC(=O)[O-].O=S(=O)(Nc1ncccn1)c1ccc(N=Cc2ccccc2O)cc1.O=S(=O)(Nc1ncccn1)c1ccc(N=Cc2ccccc2O)cc1.[Cu+2],-7.4%,-21.6,-17.4,-8.25,-17.6,-1.35
NC(=O)N/N=C1/CCC(O)CC1CC(=O)O (stereo unspecified),-7.85%,-4.75,-7.05,12.7,-57.9,-2.95
O=c1c(-c2ccc3c(c2)OCO3)coc2cc(O)ccc12,-2.9%,-0.85,18.9,13.7,11.6,23.1
C(=N/OCc1ccccc1)/c1ccncc1,45%,27.6,45.7,30.2,47.4,46.9
Cc1ccc(C(=O)/C=C\c2ccc(Cl)c(Cl)c2)cc1,-14.9%,-5.8,23.3,-5.5,35.7,5.6
Oc1ccccc1CNc1ncc(Cl)cc1Cl,24.9%,16,26.8,-5.15,39.1,19.4
Cn1c(=O)sc2ccccc21,19.4%,-18.2,14.3,15.1,-8.8,25.6
COc1ccc(CCCNC(=O)c2cc(OC)c(OC)cc2CCO)cc1OC,18.9%,15.1,-45.5,-9.6,-31.2,-11.8
CCOc1cc[n+](C)c2ccc(C)cc12,13.6%,12.8,11.3,16.3,21.5,26.7
Cn1c(Cl)cc2nc3ccccc3n2c1=O,10.2%,19.7,-1,-11.3,11.2,5.4
O=C(NC1CC12c1ccccc1-c1ccccc12)Oc1ccc2ccccc2c1 (stereo unspecified),68.4%,18.8,60.9,45.8,55.2,57.4
Cc1cccc(-n2c(N)c(-c3nc4ccccc4[nH]3)sc2=S)c1,6.7%,-11.9,13.4,10.2,3.4,2.6
CCCn1cnc2c(SCC(=O)O)nc(N)nc21,-33.3%,-18.9,-24.4,-26.1,-22.1,-8.9
NC1=NC(=O)C(CC(=O)Nc2ccc(Cl)cc2Cl)S1 (stereo unspecified),-12.4%,-17.6,-15.2,3.3,-5.6,-5.6
